Eight molecules from PubChem BioAssay (NCI) can be followed below.

Among the test systems are SR leukemia; RPMI-8226 leukemia; OVCAR-8 ovarian; OVCAR-5 ovarian; OVCAR-4 ovarian; SK-OV-3 ovarian; IGROV1 ovarian; OVCAR-3 ovarian; HS 578T breast; NCI/ADR-RES ovarian; T-47D breast; BT-549 breast; MDA-MB-435 melanoma; SW-620 colon; MCF7 breast; HCT-116 colon; HCC-2998 colon; KM12 colon.
Holding throughout (experiment): NCI-60 one-dose screen, 48 h (100 = growth as untreated, 0 = no growth, -100 = all killed)
What all share (conditions): 10 µM unless noted

About 83,000 compounds went through this panel and 20% of them were active in at least one assay; those are over-represented in the sample as a whole.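 Interpretation: 100, growth as untreated; towards 0, rising growth inhibition; 0, no net growth; 0 to -100, cell death. Compounds scoring below 10 were considered active.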 Unmarked numbers belong to inactive results. Active and inactive are the calls of the source.

As to `Cc1ccc(OCCOCCOCCOCCOc2ccc(C)n(O)c2=S)c(=S)n1O`, the growth is 6.36% (active) in the experiment on SR leukemia; 13.4% in the experiment on RPMI-8226 leukemia; 9.37% (active) with OVCAR-8 ovarian; 39.1% in the experiment with OVCAR-5 ovarian; 24.4% in the experiment on OVCAR-4 ovarian; 0.0112% (active) with SK-OV-3 ovarian. Moreover, the growth in the experiment with IGROV1 ovarian was 30.9%; in the experiment on OVCAR-3 ovarian, 25%; with HS 578T breast, 44%; in the experiment with NCI/ADR-RES ovarian it was 1.43% (active); with T-47D breast, 8.09% (active); in the experiment with BT-549 breast, 14.1%. In addition, the growth is 29.4% in the experiment with MDA-MB-435 melanoma; 25.7% in the experiment with SW-620 colon; 10.1% with MCF7 breast; 14.3% with HCT-116 colon; 5.72% (active) in the experiment on HCC-2998 colon; 18.6% with KM12 colon.

For the molecule `CCOC(=O)C1=C(c2ccccc2)N=C2N(c3ccccc3)N=C(C(C)=O)N2C1c1ccc(Br)cc1` (centres undefined), the growth with SR leukemia is 81.8%; in the experiment with RPMI-8226 leukemia, 77.8%; with OVCAR-8 ovarian it was 93.9%; with OVCAR-5 ovarian, 104%; with OVCAR-4 ovarian, 104%; in the experiment on SK-OV-3 ovarian it was 112%. The growth in the experiment on IGROV1 ovarian was 88%; in the experiment with OVCAR-3 ovarian, 102%; with HS 578T breast, 83.2%; with NCI/ADR-RES ovarian, 103%; in the experiment on T-47D breast, 79.8%; in the experiment with BT-549 breast, 98.3%. Also, the growth in the experiment with MDA-MB-435 melanoma was 101%; in the experiment with SW-620 colon, 97%; with MCF7 breast it was 89.2%; with HCT-116 colon, 84.7%; in the experiment on HCC-2998 colon, 103%; with KM12 colon, 94.9%.

Turning to `CCOC(=O)C1=C(c2ccccc2)N=C2SC=C(c3cccc([N+](=O)[O-])c3)N2C1c1ccc(O)cc1` (centres undefined), the growth with SR leukemia is 109%; in the experiment with RPMI-8226 leukemia, 98%; with OVCAR-8 ovarian it was 97.9%; in the experiment with OVCAR-5 ovarian, 100%; with OVCAR-4 ovarian, 106%; in the experiment with SK-OV-3 ovarian, 102%. For the same molecule, the growth with IGROV1 ovarian is 95.5%; with OVCAR-3 ovarian, 101%; in the experiment with HS 578T breast, 102%; in the experiment with NCI/ADR-RES ovarian it was 99.3%; with T-47D breast, 93.5%; in the experiment with BT-549 breast it was 95.1%. The growth is 101% with MDA-MB-435 melanoma; 97.6% with SW-620 colon; 95.1% in the experiment on MCF7 breast; 100% with HCT-116 colon; 101% in the experiment with HCC-2998 colon; 99.7% with KM12 colon.

On to `COc1ccc(C(=O)/C=C/c2ccc(C)cc2)cc1S(N)(=O)=O`, for which the growth in the experiment on SR leukemia was 5.31% (active); in the experiment on RPMI-8226 leukemia it was 35.8%; with OVCAR-8 ovarian, 29.3%; in the experiment with OVCAR-5 ovarian it was 77%; in the experiment with OVCAR-4 ovarian, 84.1%; in the experiment on SK-OV-3 ovarian, 114%. Moreover, the growth was 28% in the experiment with IGROV1 ovarian; 39.2% in the experiment with OVCAR-3 ovarian; 84.9% in the experiment with HS 578T breast; 51.7% in the experiment on NCI/ADR-RES ovarian; 94.1% in the experiment on T-47D breast; 64.1% in the experiment on BT-549 breast. Further, the growth is 88.3% in the experiment with MDA-MB-435 melanoma; 21.9% in the experiment with SW-620 colon; 22% in the experiment on MCF7 breast; 9.96% (active) with HCT-116 colon; 99% in the experiment with HCC-2998 colon; 44.3% with KM12 colon.

Take `C#Cc1c(I)n(C2OC(CO[Si](C)(C)C(C)(C)C)C3OC(C)(C)OC32)c(=O)[nH]c1=O` (centres undefined): the growth is -41.8% (active) in the experiment with SR leukemia; -66.8% (active) with RPMI-8226 leukemia; 97.8% with OVCAR-8 ovarian; 91.9% with OVCAR-5 ovarian; 88.9% with OVCAR-4 ovarian; 107% in the experiment with SK-OV-3 ovarian. Besides, the growth with IGROV1 ovarian was 36.6%; in the experiment with OVCAR-3 ovarian, -40.2% (active); in the experiment with HS 578T breast it was 5.41% (active); in the experiment with NCI/ADR-RES ovarian, 89.6%; in the experiment with T-47D breast, -69.3% (active); in the experiment with BT-549 breast, 98.5%. In addition, the growth was 81.2% in the experiment with MDA-MB-435 melanoma; -98.3% (active) in the experiment on SW-620 colon; 42.1% in the experiment on MCF7 breast; -49.6% (active) with HCT-116 colon; -75.7% (active) in the experiment on HCC-2998 colon; 105% in the experiment with KM12 colon.

Turning to `Cc1[nH]c(C(=O)Nc2ccccc2OC2CCNC2)c(Cl)c1Cl` (centres undefined), the growth with SR leukemia was 0.45% (active); in the experiment with RPMI-8226 leukemia it was 79%; with OVCAR-8 ovarian it was 94%; with OVCAR-5 ovarian, 95.5%; with OVCAR-4 ovarian, 79.1%; in the experiment with SK-OV-3 ovarian it was 99.3%. Further, the growth with IGROV1 ovarian is 66.5%; with OVCAR-3 ovarian, 84.5%; with HS 578T breast, 93.2%; with NCI/ADR-RES ovarian it was 86.7%; in the experiment with T-47D breast, 83.2%; in the experiment on BT-549 breast it was 88%. Besides, the growth in the experiment with MDA-MB-435 melanoma was 86.4%; with SW-620 colon, 79.8%; in the experiment on MCF7 breast, 67.3%; in the experiment on HCT-116 colon it was 42.8%; in the experiment with HCC-2998 colon, 94.4%; with KM12 colon, 84.2%.

On to `CC(C)=CCC[C@](C)(O)C1CC[C@]2(C)[C@@H]1CC[C@@H]1[C@@]3(C)CC/C(=N\OCCC#N)C(C)(C)[C@@H]3CC[C@]12C` (some centres undefined), for which the growth in the experiment on SR leukemia is 61.6%; with RPMI-8226 leukemia, 36%; with OVCAR-8 ovarian it was 85.1%; in the experiment on OVCAR-5 ovarian, 99.1%; with OVCAR-4 ovarian, 79.9%; with SK-OV-3 ovarian, 84.3%. Also, the growth in the experiment with IGROV1 ovarian was 97.4%; in the experiment on OVCAR-3 ovarian, 93.2%; in the experiment with HS 578T breast, 92.9%; in the experiment with NCI/ADR-RES ovarian it was 97.7%; in the experiment with T-47D breast, 52.6%; in the experiment on BT-549 breast, 102%. Further, the growth in the experiment on MDA-MB-435 melanoma is 87.7%; with SW-620 colon, 78.8%; with MCF7 breast, 63.2%; in the experiment with HCT-116 colon it was 66.2%; in the experiment on HCC-2998 colon, 84.5%; in the experiment on KM12 colon, 84.7%.

Take `C=C(C)[C@@H]1CC[C@]2(COC(=O)c3cccnc3)CC[C@]3(C)[C@H](CC[C@@H]4[C@@]5(C)CCCN(C(=O)c6cccnc6)C(C)(C)[C@@H]5CC[C@]43C)[C@@H]12`: the growth was 11.3% in the experiment on SR leukemia; 14% in the experiment on RPMI-8226 leukemia; 26.9% with OVCAR-8 ovarian; 53.9% in the experiment on OVCAR-5 ovarian; 37.6% with OVCAR-4 ovarian; 53.1% in the experiment with SK-OV-3 ovarian. Further, the growth was 42.8% in the experiment with IGROV1 ovarian; 32.9% in the experiment with OVCAR-3 ovarian; 59% in the experiment on HS 578T breast; 42.7% in the experiment with NCI/ADR-RES ovarian; 31.3% in the experiment with T-47D breast; 51.9% with BT-549 breast. Also, the growth in the experiment on MDA-MB-435 melanoma was 38.3%; in the experiment on SW-620 colon it was 32.2%; in the experiment with MCF7 breast, 25.6%; in the experiment with HCT-116 colon, 28.1%; with HCC-2998 colon, 50.1%; in the experiment on KM12 colon, 31.2%.
